Laboratory results published in PubChem BioAssay.
A number with no mark means an inactive call. Active and inactive are the calls of the source.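 The calls were made as follows, unless noted: active = mean inhibition above 46.5%, the solvent-only control mean plus 3 SD; inactive = the rest.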

How the values were obtained:
[1] = tested on: transactivating tegument protein VP16 (Human herpesvirus 1); assay: VP16 transactivation reporter inhibitors, counter-screen for SRC2 inhibitor project, cell-based, luminescence, single concentration (AID 652007; in the data active = inhibition above about 36%); details: cell-based VP16 transactivation luciferase reporter, at 8.9 µM, hits give high values
[2] = biological target: Nuclear receptor coactivator 2 (Homo sapiens) (UniProt Q15596); assay: SRC2 coactivator transcriptional activity inhibitors, confirmation, cell-based, luminescence, HEK293, triplicate (AID 652008); details: HEK293 GAL4-SRC2 luciferase reporter, at 8.9 µM, hits give high values;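 also: 0% = DMSO-treated cells and 100% = Gossypol at 36 µM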
Chain of Nuclear receptor coactivator 2 (Homo sapiens) (Q15596 whole entry, looked up, the tested form may be a part): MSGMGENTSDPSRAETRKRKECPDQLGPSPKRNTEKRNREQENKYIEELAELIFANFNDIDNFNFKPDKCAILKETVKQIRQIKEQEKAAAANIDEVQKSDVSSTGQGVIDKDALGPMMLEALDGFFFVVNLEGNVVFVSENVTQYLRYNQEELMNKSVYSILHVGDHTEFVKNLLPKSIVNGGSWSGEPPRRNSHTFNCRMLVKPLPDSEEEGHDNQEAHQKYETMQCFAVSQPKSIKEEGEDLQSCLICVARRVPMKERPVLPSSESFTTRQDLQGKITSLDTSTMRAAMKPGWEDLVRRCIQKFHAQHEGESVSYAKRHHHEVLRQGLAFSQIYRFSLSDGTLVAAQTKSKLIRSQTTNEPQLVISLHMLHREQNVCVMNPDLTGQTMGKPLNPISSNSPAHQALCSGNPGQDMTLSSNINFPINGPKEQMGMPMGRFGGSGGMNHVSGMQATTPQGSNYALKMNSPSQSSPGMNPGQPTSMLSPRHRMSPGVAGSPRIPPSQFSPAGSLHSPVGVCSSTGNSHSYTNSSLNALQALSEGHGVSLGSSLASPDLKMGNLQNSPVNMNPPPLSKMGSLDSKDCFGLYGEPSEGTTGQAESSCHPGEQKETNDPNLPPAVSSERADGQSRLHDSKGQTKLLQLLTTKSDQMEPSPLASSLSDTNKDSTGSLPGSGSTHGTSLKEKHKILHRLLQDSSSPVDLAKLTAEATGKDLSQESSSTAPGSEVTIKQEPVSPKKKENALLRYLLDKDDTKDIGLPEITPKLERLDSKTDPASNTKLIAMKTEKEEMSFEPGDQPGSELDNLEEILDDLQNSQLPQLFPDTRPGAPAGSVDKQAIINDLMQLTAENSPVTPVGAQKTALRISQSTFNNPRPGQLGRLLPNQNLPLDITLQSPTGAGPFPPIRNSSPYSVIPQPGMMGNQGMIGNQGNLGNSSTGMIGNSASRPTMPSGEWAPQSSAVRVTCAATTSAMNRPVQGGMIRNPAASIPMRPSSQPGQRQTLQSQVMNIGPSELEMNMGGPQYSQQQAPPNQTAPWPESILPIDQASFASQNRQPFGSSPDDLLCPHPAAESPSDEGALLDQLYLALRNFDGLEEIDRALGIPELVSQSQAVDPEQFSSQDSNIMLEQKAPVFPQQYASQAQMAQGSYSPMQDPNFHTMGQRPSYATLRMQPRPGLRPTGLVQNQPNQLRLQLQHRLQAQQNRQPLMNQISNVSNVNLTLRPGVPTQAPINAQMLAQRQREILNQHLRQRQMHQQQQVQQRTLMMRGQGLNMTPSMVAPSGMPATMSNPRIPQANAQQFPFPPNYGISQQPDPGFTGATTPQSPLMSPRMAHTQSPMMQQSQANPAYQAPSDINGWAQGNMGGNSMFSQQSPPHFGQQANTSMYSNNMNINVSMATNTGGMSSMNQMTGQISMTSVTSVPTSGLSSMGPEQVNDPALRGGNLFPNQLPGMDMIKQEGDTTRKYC

For `COc1ccc(C(C(=O)NC2CCCC2)n2c(CSCCOc3ccccc3)nc3ccccc32)cc1` (centres undefined), the inhibition [1] was 43.5% (active) and the inhibition [2] was 76.4% (active).
For `COC(=O)COc1ccc(-c2nccc(-c3ccccn3)n2)cc1`, the inhibition [1] was 16.9% and the inhibition [2] was 73.4% (active).
In the case of `Cc1c([N+](=O)[O-])cnc(Sc2ccccc2)c1[N+](=O)[O-]`, the inhibition [1] is reported as 3.41% and the inhibition [2] is reported as 16.7%.
`Cc1ccc(-c2c3c(nc4sc(C(N)=O)c(N)c24)CCC3)cc1` showed an inhibition [1] of 1.89% and an inhibition [2] of 34.5%.
In the case of `CCCC(=O)NC(c1ccccc1)c1ccc2cccnc2c1O` (centres undefined), the inhibition [1] is reported as -0.88% and the inhibition [2] is reported as 33.3%.
Molecule `COc1ccc(CN2C(=O)C(CC(=O)NCCN3CCOCC3)CC(C(=O)N(C(C)C)C(C)C)=C2C)cc1` (centres undefined) has an inhibition [1] of 0.37% and an inhibition [2] of -36.3%.
In the case of `Cc1ccc(C2CC(c3cccs3)=NN2C(=O)CSC2=NCCS2)cc1` (centres undefined), the inhibition [1] is reported as 17.9% and the inhibition [2] is reported as 16.1%.
With `CN(Cc1cc(Cl)cc(Cl)c1)CC(C(=O)c1ccccc1)c1ccccc1` (centres undefined) the inhibition [1] was 25% and the inhibition [2] was 47.9% (active).
For `CC(=O)Nc1ccc(NC(=O)c2nc(S(=O)(=O)Cc3cccc(C)c3)ncc2Cl)cc1`, the inhibition [1] was 21.6% and the inhibition [2] was 50.8% (active).
With `CCC(C(=O)NCc1ccc(F)cc1)n1nc(C)n2c(cc3occc32)c1=O` (centres undefined) the inhibition [1] was -13.4% and the inhibition [2] was -6.88%.
In the case of `Nn1c(SCC(=O)Nc2cccc3ccccc23)nnc1-c1cc(-c2ccc(Cl)cc2)n[nH]1`, the inhibition [1] is reported as 51% (active) and the inhibition [2] is reported as 15.4%.
`C(=N\Nc1nc2ccccc2s1)/c1ccccn1` was tested, and the inhibition [1] was 49.5% (active) and the inhibition [2] was 52.3% (active).
With `CC(=NNc1ccc2ccccc2n1)c1ccccn1` the inhibition [1] was 83.8% (active) and the inhibition [2] was 89.3% (active).
`CCC(C)[C@H](NC(=O)N1CCn2c1nc1ccccc12)C(=O)NCc1ccc(OC)cc1` (some centres undefined) showed an inhibition [1] of -13% and an inhibition [2] of 8.36%.
Molecule `Clc1cccc(-c2nc(-c3ccccn3)no2)c1` has an inhibition [1] of -11% and an inhibition [2] of 7.62%.
Molecule `CN(Cc1ccccc1F)C(=O)C1CCC(CNS(=O)(=O)c2cccc3cccnc23)CC1` (centres undefined) has an inhibition [1] of 3.95% and an inhibition [2] of -2.23%.
Work on `O=[N+]([O-])c1cccc2c(N3CCCC3)ccnc12` yielded an inhibition [1] of 11.7% and an inhibition [2] of -23.4%.
